In this experiment the test system is Plasmodium falciparum NF54/iGP1_RE9H ulg8 stage V gametocytes. In words: gametocyte viability (luciferase signal relative to DMSO control) (% of DMSO control); higher = less gametocytocidal activity, active = 50 or less. Particulars: exposure time: 72 h. Summed up:
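NF54/iGP1_RE9Hulg8 stage V gametocytes (day 12; ~2.5% gametocytemia, 3% hematocrit) in medium with 0.5% Albumax II were added to 96-well plates of nanolitre-spotted compounds (10 mM DMSO stocks), giving 10 µM or 1 µM, one well each. Plates were incubated 72 h at 37 °C. Then 90 µl was mixed with 10 µl D-luciferin (30 mg/ml) and luminescence was read on an IVIS Lumina II. Viability is relative to the mean of plate DMSO vehicle controls.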

Values without a mark were called inactive.

Regarding `C/C(O)=C(\C#N)C(=O)Nc1cc(Br)ccc1Br`, the gametocyte viability was 110 (concentration: 1 µM) and 101 (concentration: 10 µM).

`Cc1ccccc1-n1c(Cn2cnc3c(N)ncnc32)nc2cccc(C)c2c1=O`: the gametocyte viability (concentration: 1 µM) was 101 and the gametocyte viability (concentration: 10 µM) was 96.9.

As to `O=c1[nH]c2ccc(Cl)cc2c(N[C@@H]2CN3CCC2CC3)c1-c1nc2ccccc2[nH]1`, the gametocyte viability is 112 (concentration: 1 µM) and 120 (concentration: 10 µM).

Take `OC[C@H]1O[C@@H](n2cnc3cc(Cl)c(Cl)cc32)[C@H](O)[C@@H]1O` [5,6-dichloro-1-β-D-ribofuranosylbenzimidazole]: the gametocyte viability by setting is: (concentration: 1 µM) 112; (concentration: 10 µM) 119.

With `CC(C)(C)c1cc(C=C(C#N)C#N)cc(C(C)(C)C)c1O`, the gametocyte viability runs as follows: (concentration: 1 µM) 101; (concentration: 10 µM) 110.

Consider `Cc1ccccc1-n1c(Cn2ncc3c(N)ncnc32)nc2cccc(C)c2c1=O`, for which the gametocyte viability is, setting by setting: (concentration: 1 µM) 94.7; (concentration: 10 µM) 104.

Turning to `N#CC(C#N)=Cc1ccc([N+](=O)[O-])c(O)c1`, the gametocyte viability was 107 (concentration: 1 µM) and 102 (concentration: 10 µM).

As to `N#CC(C#N)=Cc1cc(O)c(O)c(O)c1`, the gametocyte viability runs as follows: (concentration: 1 µM) 104; (concentration: 10 µM) 97.9.

For `Cn1cc(C2=C(c3cn(C4CCN(Cc5ccccn5)CC4)c4ccccc34)C(=O)NC2=O)c2ccccc21`, the gametocyte viability was 100 (concentration: 1 µM) and 109 (concentration: 10 µM).

As for `CN[C@@H]1C[C@H]2O[C@@](C)([C@@H]1OC)n1c3ccccc3c3c4c(c5c6ccccc6n2c5c31)C(=O)NC4` [Staurosporine], the gametocyte viability runs as follows: (concentration: 1 µM) 110; (concentration: 10 µM) 27.1 (active).

With `COC[C@H]1OC(=O)c2coc3c2[C@@]1(C)C1=C(C3=O)[C@@H]2CCC(=O)[C@@]2(C)C[C@H]1OC(C)=O` [Wortmannin], the gametocyte viability was 91.8 (concentration: 1 µM) and 89.3 (concentration: 10 µM).

As for `N#CC(C#N)=Cc1ccc(O)c(O)c1`, the gametocyte viability runs as follows: (concentration: 1 µM) 99; (concentration: 10 µM) 104.

On to `N#C/C(=C\c1ccc(O)c(O)c1)C(N)=S`, for which the gametocyte viability was 101 (concentration: 1 µM) and 101 (concentration: 10 µM).

Regarding `CC(=O)c1c(O)c(C)c(O)c(Cc2c(O)c3c(c(C(=O)/C=C/c4ccccc4)c2O)OC(C)(C)C=C3)c1O` [Rottlerin], the gametocyte viability (concentration: 1 µM) is 100 and the gametocyte viability (concentration: 10 µM) is 96.9.

For the compound `CCN1CCN(C(=O)Cc2ccc(Nc3ncc(F)c(Nc4ccc(C(=O)Nc5ccccc5Cl)cc4)n3)cc2)CC1` [Aurora A Inhibitor I], the gametocyte viability reads like this: (concentration: 1 µM) 110; (concentration: 10 µM) 82.7.

`CC1=C(O)C(=O)[C@@H]2O[C@@H]2C1=O` [Terreic acid]: the gametocyte viability was 98.4 (concentration: 1 µM) and 64.8 (concentration: 10 µM).

With `N#CC(C#N)=Cc1cc(O)c(O)c([N+](=O)[O-])c1`, the gametocyte viability is, setting by setting: (concentration: 1 µM) 103; (concentration: 10 µM) 101.

These data come from the supplement of paper PMC12297408.
